Usually AC50 stands for the concentration at which the activity in the assay is half-maximal.

Each structure is given as a SMILES string. Records with an inconclusive call do not appear. Calls of active or inactive are those of the source. The calls were made as follows, unless noted: active = hit-call score of the fitted dose curve at least 0.9, where 1 is the maximum; inconclusive = response in the unintended direction; inactive = score below 0.9.

Read-out in the first test: not listed separately
Briefly: CEETOX_H295R_MTT_cell_viability: Viability Assessment in the CeeTox HT-H295R MTT Assay (AID 2283718; active = hit-call score of the fitted dose curve at least 0.9, where 1 is the maximum; inactive = score below 0.9). In outline:
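H295R cells prestimulated 48 h with 10 uM forskolin, then exposed 48 h to test chemical (0.1% DMSO final). Viability by MTT (0.5 mg/ml, 4 h, 37 C), absorbance 570/650 nm; percent change versus DMSO, bidirectional fit.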
With `CCNc1nc(Cl)nc(NC(C)(C)C)n1`, the outcome was inactive.
Turning to `Nc1ccc(Cl)cc1`, the compound was called inactive.
With `Cc1cccc(N)c1`, the call was inactive.
Same read-out and setting: then `Nc1cc2c3c(c1)C(c1ccccc1)=N[C@@H](NC(=O)c1cccnc1)C(=O)N3CC2`, with “inactive”.
Still for that read-out and setting: then `CCOP(=S)(Oc1ccc([N+](=O)[O-])cc1)c1ccccc1` (stereo not drawn), with “inactive”.

Tested on in a further test: not listed separately
Briefly: Tanguay_ZF_120hpf_ActivityScore_legacy: (Legacy) Oregon State University Tanguay Lab 120 Hour Post-fertilization zebrafish Assay Score for Activity (AID 2283742).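 As to AC50: static exposure from 6 hpf until 120 hpf at 28 °C.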 The essentials: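 Tropical 5D wild-type zebrafish embryos, dechorionated with pronase at 4 hpf, were exposed singly from 6 hpf to 120 hpf statically at 28C in 0.64% DMSO. Malformations and mortality were scored as binary by brightfield, with the activity score combining 18 morphology components.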
Regarding `ClC1=C(Cl)C2(Cl)C3C(Cl)C(Cl)CC3C1(Cl)C2(Cl)Cl` (stereo not drawn), the call was inactive.
On the same count and under the same terms, with `O=[N+]([O-])c1ccc(Cl)c(Cl)c1` the entry was “inactive”; with `O=P1(N(CCCl)CCCl)NCCCO1` (stereo not drawn), “inactive”; with `CCCCN(CCCC)SN(C)C(=O)Oc1cccc2c1OC(C)(C)C2`, “inactive”.
In the case of `CCCCN(CCCC)N=O`, the outcome was inactive.
In the case of `CCCN(CCC)c1c([N+](=O)[O-])cc(C(C)C)cc1[N+](=O)[O-]`, the compound was called inactive.
The same measure, in the same setting: then `CC(Cl)(Cl)C(=O)O`, with “inactive”.
Regarding `c1cc2c3c(cccc3c1)CC2`, the call was inactive.
Still for that read-out and setting: then `CCNc1nc(Cl)nc(NC(C)(C)C)n1`, with “inactive”.
With `CC(C)(C)c1ccc(O)cc1`, the AC50 was 42.8 µM (active).
As to `CCCCCCCc1ccc(O)cc1`, the outcome was inactive.
Still for that read-out and setting: with `Cc1ccc([N+](=O)[O-])cc1C` the entry was “inactive”; with `Cc1ccc(O)cc1C`, “inactive”; with `CC(Cc1ccc(OCC(=O)O)cc1)NCC(O)c1csc(C(F)(F)F)n1` (stereo not drawn), “inactive”.
On to `c1nc[nH]n1`, for which the call was inactive.
As to `Nc1ccc(Cl)cc1`, the compound was called inactive.
As to `ClC(Cl)(Cl)c1ccccc1`, the result was inactive.
The same measure, in the same setting: with `CCN(CC)c1ccccc1` the entry was “inactive”; with `CCOS(=O)(=O)OCC`, “inactive”; with `CCCCc1ccccc1`, “inactive”.
Still for that read-out and setting: with `Cc1cccc(N)c1` the entry was “inactive”; with `OCC1CO1` (stereo not drawn), “inactive”.
Still for that read-out and setting: then `Nc1cc2c3c(c1)C(c1ccccc1)=N[C@@H](NC(=O)c1cccnc1)C(=O)N3CC2`, with “inactive”.
As for `CCOP(=S)(Oc1ccc([N+](=O)[O-])cc1)c1ccccc1` (stereo not drawn), the call was inactive.
The same measure, in the same setting: then `ClC(Cl)c1ccccc1`, with “inactive”.
The same measure, in the same setting: then `CCOP(=S)(OCC)SCSCC`, with “inactive”; and `CSC(C)(C)C=NO`, with “inactive”.
The same measure, in the same setting: with `[N-]=[N+]=[N-]` the entry was “inactive”; with `CN(C)C(=O)Cl`, “inactive”.
With `CC(C)(C)OOC(C)(C)C`, the compound was called inactive.

In another test the test system is Thyroperoxidase (TPO), gene 445522. Briefly: CCTE_Simmons_GUA_TPO: CCTE's Guaiacol Assay for Thyroperoxidase (TPO) Inhibition, Simmons Lab (AID 2283750). In outline: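 Porcine thyroid microsomes (25 ug) in 200mM potassium phosphate, preincubated 30 s at 37C with compound (8 concentrations, 5 nM–87.5 uM) and 35mM guaiacol; 1mM H2O2 starts reaction. Absorbance change at 450nm over first 80 s; loss of signal versus DMSO, three replicates.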
As to `Cc1cccc(N)c1`, the AC50 is 8.25 µM (active).
For the compound `Nc1cc2c3c(c1)C(c1ccccc1)=N[C@@H](NC(=O)c1cccnc1)C(=O)N3CC2`, the result was inactive.
`[N-]=[N+]=[N-]`: the AC50 was 26.5 µM (active).

Source of the values: PubChem BioAssay (EPA / NIEHS).
